The values below come from PubChem BioAssay (Tox21).

This experiment has as its target Beta-2 adrenergic receptor (Homo sapiens) (UniProt P07550). The experiment can be described thus: Adrenergic beta2 receptor (ADRB2) small molecule agonists, cell-based qHTS assay (AID 1963593). The method, boiled down:
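CHO cells stably over-expressing ADRB2 were plated overnight at 37C, then dosed with compounds plus a stimulation mix containing 100uM IBMX and 25uM Ro-20-1724 for 0.5hr at room temperature. cAMP was measured by HTRF competition, 1hr.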
For orientation: In qHTS, concentration-response curves come from the screen itself.

Inconclusive results are not listed. Entries that show only a call come without a potency. Activity calls are given as the source filed them. Calls follow the shape of the full dose curve.
Potency is read from the fitted curve at half-maximal effect.

Beta-2 adrenergic receptor (Homo sapiens), sequence (P07550 whole entry, looked up): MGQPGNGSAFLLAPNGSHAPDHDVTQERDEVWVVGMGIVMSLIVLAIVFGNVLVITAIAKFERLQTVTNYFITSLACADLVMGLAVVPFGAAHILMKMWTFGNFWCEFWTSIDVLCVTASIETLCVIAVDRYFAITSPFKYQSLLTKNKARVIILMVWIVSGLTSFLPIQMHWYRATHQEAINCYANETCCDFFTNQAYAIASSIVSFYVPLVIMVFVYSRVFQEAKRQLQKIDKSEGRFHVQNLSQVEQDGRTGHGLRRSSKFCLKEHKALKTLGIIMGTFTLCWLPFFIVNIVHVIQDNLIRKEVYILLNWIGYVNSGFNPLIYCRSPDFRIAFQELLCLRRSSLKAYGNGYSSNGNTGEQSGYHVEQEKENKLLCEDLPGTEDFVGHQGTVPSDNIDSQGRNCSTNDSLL

Consider `NCC1(CC(=O)O)CCCCC1`, for which the Potency result is “inactive”. Then `COC(=O)N(C(=O)N1COC2(C(=O)OC)Cc3cc(Cl)ccc3C2=N1)c1ccc(OC(F)(F)F)cc1` (stereo not drawn), with “inactive”; and `CCC(C(N)=O)N1CCCC1=O` (stereo not drawn), with “inactive”; and `CNP(=O)(OC)Oc1ccc(C(C)(C)C)cc1Cl` (stereo not drawn), with “inactive”. Consider `CO/C=C(/C(=O)OC)c1ccccc1COc1cccc(C(F)(F)F)n1`, for which the Potency entry was “inactive”. Take `CC1NCCOC1c1ccccc1` (stereo not drawn): the Potency result was “inactive”. Regarding `O=C(Nc1ccc2[nH]ccc2c1)c1cc2cc(F)ccc2n1Cc1cccc(F)c1`, the Potency result was “inactive”. For the molecule `CC(=O)C(Cl)C(=O)N(C)C` (stereo not drawn), the Potency result was “inactive”. With `CNC(C)Cc1ccccc1OC` (stereo not drawn), the Potency entry was “inactive”. Then `ClC=C(Cl)Cl`, with “inactive”; and `CCCCCCCCCCCCCCCCCCn1cc[n+](C)c1`, with “inactive”.

Consider `C1CCNCC1`, for which the Potency result is “inactive”.

In the case of `CCN(CC)C(=O)Cl`, the Potency entry was “inactive”. Take `C[C@]12CC[C@H]3[C@@H](CCC4=CC(=O)CC[C@@]43C)[C@@H]1CC[C@@H]2C(=O)O`: the Potency entry was “inactive”. Turning to `OC(c1ccccc1)(c1ccccc1)C1CCNCC1`, the Potency result is “inactive”. As for `O=[N+]([O-])c1cccc2cccnc12`, the Potency result was “inactive”.

On to `C=CCOC(=O)C(C)(C)OC(=O)c1cc(-n2c(=O)cc(C(F)(F)F)n(C)c2=O)ccc1Cl`, for which the Potency entry is “inactive”. Turning to `CCCCC(CC)COC(=O)OOC(C)(C)C` (stereo not drawn), the Potency result is “inactive”. Take `COP(N)(=S)Oc1ccccc1C(=O)OC(C)C` (stereo not drawn): the Potency result was “inactive”. For the molecule `COP(=O)(OC)O/C(=C\Cl)c1cc(Cl)c(Cl)cc1Cl`, the Potency result was “inactive”. The same measure for `CCOc1cc(OP(=S)(OC)OC)nc(CC)n1`: “inactive”. Turning to `CC1(C)[C@H](C=C(Cl)Cl)[C@@H]1C(=O)O[C@@H](C#N)c1cccc(Oc2ccccc2)c1`, the Potency entry is “inactive”.

Turning to `CNCC(=O)c1ccc(O)c(O)c1`, the Potency was 531 nM (active). The same measure for `CC(C)[C@H](C(=O)O[C@H](C#N)c1cccc(Oc2ccccc2)c1)c1ccc(Cl)cc1`: “inactive”; for `CCOC(=O)COc1ccc(Cl)cc1Cl`: “inactive”.

Turning to `O=C(O)CC(Cl)C(=O)O` (stereo not drawn), the Potency result was “inactive”. Regarding `CC(O)C#N` (stereo not drawn), the Potency entry was “inactive”. With `CCN(CCO)CCn1c(Cc2ccccc2)nc2c1c(=O)n(C)c(=O)n2C`, the Potency result is “inactive”. The same measure for `CCN(C(C)=O)c1cccc(-c2ccnc3c(C#N)cnn23)c1`: “inactive”. Turning to `O=C(OC1CCCCC1)c1ccccc1C(=O)OC1CCCCC1`, the Potency entry is “inactive”. For the molecule `Oc1ccc2c3c1O[C@H]1[C@@H](O)C=C[C@H]4[C@@H](C2)NCC[C@@]341`, the Potency result is “inactive”.

On to `CC(Cl)(Cl)[N+](=O)[O-]`, for which the Potency result is “inactive”. Take `CC(C)[N+](=O)[O-]`: the Potency result is “inactive”. Regarding `CCOC(=O)NC(=S)Nc1ccccc1NC(=S)NC(=O)OCC`, the Potency entry was “inactive”. In the case of `O=C(O)COc1ccc(Cl)cc1`, the Potency result was “inactive”.

For the molecule `O=CCCl`, the Potency result was “inactive”. As for `CC(C)(C)C(=O)C(Oc1ccc(Cl)cc1)n1cncn1` (stereo not drawn), the Potency entry is “inactive”. For `Cc1cccc(Cc2cnc[nH]2)c1C`, the Potency result was “inactive”. As to `[Cl][Sb]([Cl])[Cl]`, the Potency result was “inactive”. Consider `II`, for which the Potency entry is “inactive”. For the molecule `CC1N=C(N)OC1c1ccccc1` (stereo not drawn), the Potency entry was “inactive”.

As to `COC(=O)N(OC)c1ccccc1COc1ccn(-c2ccc(Cl)cc2)n1`, the Potency entry is “inactive”. On to `CN1COCN(Cc2cnc(Cl)s2)/C1=N\[N+](=O)[O-]`, for which the Potency entry was “inactive”.

As for `c1ccc2cc3c(cc2c1)-c1cccc2cccc-3c12`, the Potency result was “inactive”. With `COC1CC(=C(c2cccs2)c2cccs2)C[N+](C)(C)C1` (stereo not drawn), the Potency result was “inactive”. On to `COc1cc(OC)nc(NC(=O)NS(=O)(=O)c2ncccc2OCC(F)(F)F)n1`, for which the Potency entry is “inactive”. For the molecule `ClCCCCBr`, the Potency entry was “inactive”. As to `CN(C)C1CSSSC1`, the Potency result was “inactive”.
